For 9 targets, log2 fold change results are on record in the supplement of paper PMC10849652.

Holding throughout (experiment): log2 fold change, soluble protein after heating vs DMSO (PISA); higher = thermal stabilisation; K562 cells, 10 uM, 30 min; active = over 0.2 and 3.5 SD of the protein, either way, in both replicates (recomputed)
Compound in one experiment: C#Cc1cccc(Nc2ncnc3cc(OCCOC)c(OCCOC)cc23)c1 [erlotinib]
The gist of the method: (§1)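 Quantification of soluble protein used TMTpro 16plex LC-MS/MS, with channel sums equalised. Samples were the supernatant after 21,000xg for 90 min of pooled aliquots from K562 cells (2×10^6 cells/mL) treated with 10 μM compound for 30 min, heated for 3 min over 48°C-58°C, and extracted in PBS with 0.5% NP-40 at 4°C. Values, from duplicates, describe thermal stability against control samples on a log2 fold-change scale.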

Compound in experiment [1]: C/C(=N\NC(=O)C1=CC(=CC=C1)S(=O)(=O)N2CCOCC2)/C3=C(C=CC(=C3)Cl)O
The procedure, abridged: as §1

Compound in experiment [2]: C1=CC(=C(C=C1Cl)C2=NC3=NC=CN=C3C(=N2)NC4=CC=NC=C4)F
The procedure, abridged:
as §1

Compound in experiment [3]: C1=CC(=CC=C1C2=NC3=C(N2)C=C(C=C3)C(=O)N)OC4=CC=C(C=C4)Cl
The procedure, abridged: as §1

Compound in experiment [4]: C1=CC2=C(C=CC(=C2)/C=C\3/C(=O)NC(=NCC4=CC=CS4)S3)N=C1
The gist of the method:
as §1

Compound in experiment [5]: C1=CC2=NC=CN=C2C=C1/C=C/3\C(=O)NC(=O)S3
The gist of the method:
as §1

Compound in experiment [6]: C1=CC=C(C=C1)C2=NC(=C(N2)C3=CC=NC=C3)C4=CC(=C(C=C4)Cl)O
The gist of the method:
as §1

Compound in experiment [7]: C1=CC=C2C(=C1)C3=NNC4=CC=CC(=C43)C2=O
The gist of the method: as §1

Compound in a further experiment: C1COCCN1CCN2C3=CC=CC=C3N=C2NC(=O)C4=CC(=CC=C4)[N+](=O)[O-] [IRAK-1-4 Inhibitor I]
The gist of the method: as §1

Compound in another experiment: C=CC(=O)N1CCC[C@@H](n2nc(-c3ccc(Oc4ccccc4)cc3)c3c(N)ncnc32)C1 [ibrutinib]
The procedure, abridged: as §1

Compound in experiment [8]: CC(=O)c1cnc2ccc(-c3cc(Cl)c(O)c(Cl)c3)nc2c1N[C@H]1CC[C@H](CN(C)C)CC1
The gist of the method:
as §1

Compound in a further experiment: CC(C)(C)Cn1c(N)nc2ccc(-c3[nH]c(C(C)(C)C)nc3-c3ccc(F)cc3)nc21 [ralimetinib]
The procedure, abridged:
as §1

Compound in experiment [9]: CC(C)(O)CC(=O)NCCn1ccc2ncnc(Nc3ccc(Oc4cccc(C(F)(F)F)c4)c(Cl)c3)c21
The procedure, abridged:
as §1

Compound in experiment [10]: CC(C)C1=C2N=C(C=C(N2N=C1)NCC3=CC=CC=C3)NCCCCCCN
The gist of the method: as §1

Compound in experiment [11]: CC(C)C[C@@H](C=O)NC(=O)[C@H](CC(C)C)NC(=O)[C@H](CC(C)C)NC(=O)OCc1ccccc1
The gist of the method: as §1

Compound in the next experiment: CC(C)N(C[C@H]1O[C@@H](n2cnc3c(N)ncnc32)[C@H](O)[C@@H]1O)[C@H]1C[C@@H](CCc2nc3cc(C(C)(C)C)ccc3[nH]2)C1 [pinometostat]
The gist of the method: as §1

Compound in experiment [12]: CC1=C(C(CC(=O)N1)C2=CC=C(C=C2)C(F)(F)F)C(=O)NC3=C(C=C4C(=C3)C=NN4)F
The procedure, abridged:
as §1

Compound in experiment [13]: C1CCN(C1)C(=O)NC2=CC=CC(=C2)NC3=NC=C(C(=N3)NCCC4=CN=CN4)Br
The procedure, abridged:
as §1

Compound in experiment [14]: C1CN(CCC1(CC2=CC=C(C=C2)Cl)N)C3=NC=NC4=C3C=CN4
The procedure, abridged:
as §1

Compound in experiment [15]: CC1=C(C2=C(C=C1)C(=O)C3=CC=CC=C3N2CCCN)C
The gist of the method: as §1

Targets with a hit are over-represented here; the source holds about 7,900 in all. About 0.6% of all pairs of compound and target were hits. A number with no mark means an inactive call.

Sequence of UniProt Q92581 (Q92581 whole entry, looked up): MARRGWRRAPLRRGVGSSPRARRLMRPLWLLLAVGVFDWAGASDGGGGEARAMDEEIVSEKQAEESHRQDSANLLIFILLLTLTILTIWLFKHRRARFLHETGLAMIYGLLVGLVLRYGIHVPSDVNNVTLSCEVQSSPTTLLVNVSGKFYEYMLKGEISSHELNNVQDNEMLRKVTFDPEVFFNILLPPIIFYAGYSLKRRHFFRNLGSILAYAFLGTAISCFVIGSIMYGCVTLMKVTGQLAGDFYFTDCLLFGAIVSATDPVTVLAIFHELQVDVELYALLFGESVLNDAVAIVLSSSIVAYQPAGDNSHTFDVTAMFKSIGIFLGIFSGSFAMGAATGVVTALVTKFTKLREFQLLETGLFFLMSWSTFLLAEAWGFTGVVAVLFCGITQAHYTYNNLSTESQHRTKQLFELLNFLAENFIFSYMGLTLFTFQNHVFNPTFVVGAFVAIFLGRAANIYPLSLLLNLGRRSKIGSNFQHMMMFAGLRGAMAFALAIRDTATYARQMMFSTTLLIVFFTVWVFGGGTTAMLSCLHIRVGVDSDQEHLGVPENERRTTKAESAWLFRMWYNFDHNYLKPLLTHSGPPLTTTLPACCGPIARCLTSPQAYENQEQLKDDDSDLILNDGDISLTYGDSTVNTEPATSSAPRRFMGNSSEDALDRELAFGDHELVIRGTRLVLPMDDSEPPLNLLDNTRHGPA
Sequence of UniProt Q02086 (Q02086 whole entry, looked up): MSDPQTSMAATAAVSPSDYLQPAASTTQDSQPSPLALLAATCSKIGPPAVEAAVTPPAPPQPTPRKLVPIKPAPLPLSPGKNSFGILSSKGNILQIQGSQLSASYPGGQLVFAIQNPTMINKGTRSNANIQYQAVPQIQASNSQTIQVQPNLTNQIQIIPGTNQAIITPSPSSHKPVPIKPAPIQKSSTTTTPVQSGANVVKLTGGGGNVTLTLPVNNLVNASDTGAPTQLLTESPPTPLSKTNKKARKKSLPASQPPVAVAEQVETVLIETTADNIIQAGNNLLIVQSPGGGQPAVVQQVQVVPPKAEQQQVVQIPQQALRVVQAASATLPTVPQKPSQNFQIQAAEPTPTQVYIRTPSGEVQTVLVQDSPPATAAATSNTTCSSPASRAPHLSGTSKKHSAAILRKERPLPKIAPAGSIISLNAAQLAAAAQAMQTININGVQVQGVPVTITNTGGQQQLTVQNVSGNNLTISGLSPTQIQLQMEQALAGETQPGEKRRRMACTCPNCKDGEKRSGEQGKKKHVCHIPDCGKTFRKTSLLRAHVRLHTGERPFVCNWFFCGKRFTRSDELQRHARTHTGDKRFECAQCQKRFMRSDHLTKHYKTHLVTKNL
Sequence of UniProt Q9Y6J9 (Q9Y6J9 whole entry, looked up): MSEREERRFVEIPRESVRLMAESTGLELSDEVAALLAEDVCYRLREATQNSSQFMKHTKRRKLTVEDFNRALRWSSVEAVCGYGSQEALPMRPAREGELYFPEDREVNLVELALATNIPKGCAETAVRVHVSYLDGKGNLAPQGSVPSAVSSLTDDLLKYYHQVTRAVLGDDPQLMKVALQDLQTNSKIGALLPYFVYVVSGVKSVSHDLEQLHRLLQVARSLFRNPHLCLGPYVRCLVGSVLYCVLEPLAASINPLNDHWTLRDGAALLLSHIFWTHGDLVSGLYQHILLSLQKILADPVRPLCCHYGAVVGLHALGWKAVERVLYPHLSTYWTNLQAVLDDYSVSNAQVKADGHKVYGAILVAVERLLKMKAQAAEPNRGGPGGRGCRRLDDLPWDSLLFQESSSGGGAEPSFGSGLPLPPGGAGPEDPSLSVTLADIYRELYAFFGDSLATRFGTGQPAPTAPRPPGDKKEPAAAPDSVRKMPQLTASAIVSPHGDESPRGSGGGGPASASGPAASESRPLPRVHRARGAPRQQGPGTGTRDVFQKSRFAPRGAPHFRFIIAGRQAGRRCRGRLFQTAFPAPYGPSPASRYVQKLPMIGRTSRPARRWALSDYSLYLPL
Sequence of UniProt P36897 (P36897 whole entry, looked up): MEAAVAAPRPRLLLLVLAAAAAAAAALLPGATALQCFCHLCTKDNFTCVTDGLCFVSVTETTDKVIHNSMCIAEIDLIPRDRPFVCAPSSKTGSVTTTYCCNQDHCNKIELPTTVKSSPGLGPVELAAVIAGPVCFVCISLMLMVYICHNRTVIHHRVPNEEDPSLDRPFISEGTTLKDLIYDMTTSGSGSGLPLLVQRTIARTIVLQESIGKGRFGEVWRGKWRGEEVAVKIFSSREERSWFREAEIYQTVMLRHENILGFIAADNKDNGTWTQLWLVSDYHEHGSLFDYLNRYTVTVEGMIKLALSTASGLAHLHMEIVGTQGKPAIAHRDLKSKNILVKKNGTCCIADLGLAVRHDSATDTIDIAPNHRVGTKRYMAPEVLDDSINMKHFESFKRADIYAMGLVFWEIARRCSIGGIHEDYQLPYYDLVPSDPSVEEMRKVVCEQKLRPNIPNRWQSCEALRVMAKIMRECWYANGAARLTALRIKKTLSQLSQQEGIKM
Sequence of UniProt Q8N1F8 (Q8N1F8 whole entry, looked up): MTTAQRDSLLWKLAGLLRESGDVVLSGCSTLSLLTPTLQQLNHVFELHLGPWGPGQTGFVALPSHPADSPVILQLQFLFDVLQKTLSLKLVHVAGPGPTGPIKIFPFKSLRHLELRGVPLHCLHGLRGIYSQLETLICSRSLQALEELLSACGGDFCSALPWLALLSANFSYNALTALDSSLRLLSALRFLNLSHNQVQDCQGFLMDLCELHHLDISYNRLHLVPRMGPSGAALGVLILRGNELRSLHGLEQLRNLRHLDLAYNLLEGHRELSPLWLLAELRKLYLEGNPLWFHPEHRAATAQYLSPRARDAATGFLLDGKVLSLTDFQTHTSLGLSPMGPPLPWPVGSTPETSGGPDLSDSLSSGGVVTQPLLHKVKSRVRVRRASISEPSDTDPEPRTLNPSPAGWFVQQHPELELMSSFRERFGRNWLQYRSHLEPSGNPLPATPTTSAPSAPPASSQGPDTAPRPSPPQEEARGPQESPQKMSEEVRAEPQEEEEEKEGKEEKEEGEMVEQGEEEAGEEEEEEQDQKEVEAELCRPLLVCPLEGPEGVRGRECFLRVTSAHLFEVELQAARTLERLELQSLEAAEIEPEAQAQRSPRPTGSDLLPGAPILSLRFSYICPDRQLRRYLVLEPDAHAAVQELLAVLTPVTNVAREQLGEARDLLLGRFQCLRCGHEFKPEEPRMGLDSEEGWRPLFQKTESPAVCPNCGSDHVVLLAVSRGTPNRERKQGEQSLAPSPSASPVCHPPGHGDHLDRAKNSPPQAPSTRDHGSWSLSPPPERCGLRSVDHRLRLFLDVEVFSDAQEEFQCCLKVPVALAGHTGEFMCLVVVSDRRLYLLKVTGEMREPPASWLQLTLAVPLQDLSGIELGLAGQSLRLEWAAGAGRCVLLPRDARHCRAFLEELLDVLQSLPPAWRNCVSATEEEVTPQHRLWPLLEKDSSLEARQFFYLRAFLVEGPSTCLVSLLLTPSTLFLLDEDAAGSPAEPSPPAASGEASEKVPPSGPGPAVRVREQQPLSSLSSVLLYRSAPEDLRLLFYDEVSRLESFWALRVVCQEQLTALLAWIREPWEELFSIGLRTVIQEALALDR
Sequence of UniProt Q9NXE4 (Q9NXE4 whole entry, looked up): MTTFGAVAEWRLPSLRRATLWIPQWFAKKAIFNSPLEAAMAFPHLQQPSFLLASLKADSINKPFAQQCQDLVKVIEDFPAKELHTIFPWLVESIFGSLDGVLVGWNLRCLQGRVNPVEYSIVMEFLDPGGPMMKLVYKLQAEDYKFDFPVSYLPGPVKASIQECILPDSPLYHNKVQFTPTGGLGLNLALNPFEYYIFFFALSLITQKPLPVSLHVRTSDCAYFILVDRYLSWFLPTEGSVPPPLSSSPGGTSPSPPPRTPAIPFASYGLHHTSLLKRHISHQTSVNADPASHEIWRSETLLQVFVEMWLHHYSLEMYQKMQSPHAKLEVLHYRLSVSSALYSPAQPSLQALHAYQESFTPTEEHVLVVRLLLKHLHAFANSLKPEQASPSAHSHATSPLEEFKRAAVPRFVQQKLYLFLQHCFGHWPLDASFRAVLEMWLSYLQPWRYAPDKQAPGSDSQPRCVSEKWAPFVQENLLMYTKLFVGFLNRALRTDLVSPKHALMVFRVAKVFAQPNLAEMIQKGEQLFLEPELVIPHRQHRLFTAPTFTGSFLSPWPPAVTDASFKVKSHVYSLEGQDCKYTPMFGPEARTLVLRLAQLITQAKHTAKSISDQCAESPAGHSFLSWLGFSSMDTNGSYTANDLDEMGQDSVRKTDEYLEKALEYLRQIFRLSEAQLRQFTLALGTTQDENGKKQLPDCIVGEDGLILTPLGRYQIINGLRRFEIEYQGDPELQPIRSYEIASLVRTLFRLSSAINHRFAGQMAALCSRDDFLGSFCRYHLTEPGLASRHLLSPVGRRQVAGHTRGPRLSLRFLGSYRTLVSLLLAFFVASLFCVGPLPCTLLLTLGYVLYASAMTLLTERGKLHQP
Sequence of UniProt Q9NS93 (Q9NS93 whole entry, looked up): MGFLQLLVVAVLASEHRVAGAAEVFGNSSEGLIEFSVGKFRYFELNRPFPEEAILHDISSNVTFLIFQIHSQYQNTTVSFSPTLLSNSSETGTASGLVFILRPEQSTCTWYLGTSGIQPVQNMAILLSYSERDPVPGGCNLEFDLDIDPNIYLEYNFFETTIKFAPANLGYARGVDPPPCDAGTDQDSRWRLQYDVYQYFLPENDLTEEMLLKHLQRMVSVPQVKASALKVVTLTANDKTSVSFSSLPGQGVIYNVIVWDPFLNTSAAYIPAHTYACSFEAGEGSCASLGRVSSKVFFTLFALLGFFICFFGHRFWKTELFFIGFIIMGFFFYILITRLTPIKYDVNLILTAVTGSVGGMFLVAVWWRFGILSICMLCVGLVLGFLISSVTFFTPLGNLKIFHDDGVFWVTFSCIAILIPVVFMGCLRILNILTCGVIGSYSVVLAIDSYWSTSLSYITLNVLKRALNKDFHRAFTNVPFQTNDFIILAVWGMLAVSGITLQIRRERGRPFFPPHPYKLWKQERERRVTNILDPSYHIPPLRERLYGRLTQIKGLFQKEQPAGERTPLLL

Regarding TBC1D20 isoform 3 (UniProt Q96BZ9), the log2 fold change was 0.022 with erlotinib; 0.195 in experiment [1]; 0.094 in experiment [2]; 0.083 in experiment [3]; 0.047 in [4]; -0.015 in experiment [5]. The log2 fold change in [6] is -0.048; in experiment [7], -0.048; in the experiment with IRAK-1-4 Inhibitor I, 0.02; with ibrutinib, 0.004; in [8], -0.124; with ralimetinib, -0.104. The log2 fold change in experiment [9] was -0.087; in experiment [10], -0.099; in experiment [11], -0.017; in the experiment with pinometostat, 0; in [12] it was -0.061.

As to STK11IP (UniProt Q8N1F8), the log2 fold change was 0.025 with erlotinib; 0.152 in experiment [1]; -0.079 in experiment [2]; -0.243 in experiment [3]; 0.094 in [4]; 0.006 in experiment [5]. In addition, the log2 fold change in experiment [7] was -0.062; in experiment [13], 0.042; in [14], -0.01; with IRAK-1-4 Inhibitor I, -0.248; with ibrutinib it was 0.027; in experiment [8], -0.02. Besides, the log2 fold change in experiment [9] is -0.131; in experiment [10], -0.932 (active); in the experiment with pinometostat it was 0.168; in [12] it was 0.1; in experiment [15] it was -0.183.

Take TGFBR1 isoform 2 (UniProt P36897): the log2 fold change in the experiment with erlotinib is -0.012; in [1] it was 0.084; in experiment [3], -0.051; in experiment [4], -0.072; in experiment [5] it was 0.043; in experiment [6], 0.161. Moreover, the log2 fold change in experiment [7] is 0.004; in [13] it was -0.019; in experiment [14], 0.047; in the experiment with IRAK-1-4 Inhibitor I, -0.004; in the experiment with ibrutinib, 0.006; in experiment [8], 0.329 (active). In addition, the log2 fold change with ralimetinib is 0.072; in experiment [9] it was -0.043; in experiment [10], 0.025; in experiment [11], 0.049; with pinometostat, -0.047; in [12], -0.022. Moreover, the log2 fold change in experiment [15] was 0.019.

For SP2 (UniProt Q02086), the log2 fold change in [1] was 0; in experiment [4] it was 0.229; in experiment [7], 0.095; with IRAK-1-4 Inhibitor I, -0.126; in [8] it was -0.472; with pinometostat it was 0.212.

On to SNX15 (UniProt Q9NRS6), for which the log2 fold change in experiment [1] is 0.062; in experiment [4] it was -0.088; in experiment [5], -0.006; in [6], 0; in experiment [7], -0.065; in experiment [13] it was -0.166. For the same target, the log2 fold change in [14] was -0.072; with IRAK-1-4 Inhibitor I, -0.031; with ibrutinib, -0.112; in experiment [8] it was -0.111; in the experiment with ralimetinib, -0.051; in experiment [11] it was 0.021. For the same target, the log2 fold change was -0.069 with pinometostat, -0.099 in experiment [12] and -0.016 in experiment [15].

As for TM7SF3 (UniProt Q9NS93), the log2 fold change in the experiment with erlotinib was -0.073; in experiment [1], 0.053; in [3] it was 0.03; in experiment [4], -0.101; in experiment [5] it was 0.034; in experiment [6], 0.02. The log2 fold change in [7] was 0.061; in experiment [13], 0.001; in experiment [14] it was 0.123; in the experiment with IRAK-1-4 Inhibitor I, -0.06; in the experiment with ibrutinib, 0.014; in experiment [8], 0.055. The log2 fold change is -0.068 in the experiment with ralimetinib; -0.485 (active) in experiment [10]; 0.01 in experiment [11]; -0.036 with pinometostat; 0.016 in experiment [12]; 0.057 in experiment [15].

As to SMPD4 isoform 2 (UniProt Q9NXE4), the log2 fold change in experiment [1] is -0.001; in experiment [4], 0.134; in experiment [5], -0.027; in experiment [7], -0.003; in experiment [13], -0.011; in [14], 0.05. In addition, the log2 fold change in the experiment with IRAK-1-4 Inhibitor I is 0.016; with ibrutinib, -0.156; in [8], 0.196; in the experiment with pinometostat, 0; in experiment [15], 0.115.

Take SLC9A6 isoform 3 (UniProt Q92581): the log2 fold change in the experiment with erlotinib is 0.006; in [1], 0.013; in experiment [3] it was -0.103; in experiment [4], -0.022; in experiment [5], 0.18; in [7], -0.068. Further, the log2 fold change in experiment [13] was 0.021; in [14] it was 0.006; in the experiment with ibrutinib, -0.012; in [8], 0.004; in [10], 0.051; in experiment [15], 0.075.

As for TAF6L (UniProt Q9Y6J9), the log2 fold change was 0.042 with erlotinib; 0.08 in experiment [1]; -0.132 in experiment [3]; 0.009 in [4]; -0.051 in experiment [6]; 0.088 in [7]. Besides, the log2 fold change in [13] was -0.069; in experiment [14], -0.197; in experiment [8], 0.054; with ralimetinib it was -0.092; in experiment [10] it was 0.023; in experiment [11], 0.122. Moreover, the log2 fold change in [12] is 0.118; in experiment [15] it was -0.03.
